Assay results: PubChem BioAssay (NCATS)
Where “and” joins values, the source holds several entries; their conditions need not be identical. Equal entries are not always repeated. Results filed as inconclusive are left out. Calls of active or inactive are those of the source. Calls follow the shape of the dose curve; as a rule, active = well fitted inhibition curve with a large enough effect; inconclusive = small, poorly fitted or top-dose-only effect; inactive = flat fitted curve, though single readings scatter.

What follows are molecules tested on KB-3-1 (assay: Cytotoxic Profiling of Annotated Libraries Using Quantitative High-Throughput Screening (AID 1296008; also: nearly all actives have a fitted effect of over 60% in size)). Details: Five cell lines viability, CellTiter-Glo ATP luminescence, 48-72 h; max response: hits give low values.
Summary of the method: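 Cytotoxicity was measured as CellTiter-Glo ATP luminescence, read after 10 min at room temperature. Compound treatment of the cells lasted 48 or 72 hr at 37 degrees Celsius in a qHTS format.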
% is scaled to controls: 0 for no effect and ±100 for the full control effect; potency is read from the fitted curve at half-maximal effect.

Row | SMILES | max response | Potency | outcome
1 | CN1[C@@H](CC(=O)c2ccccc2)CCC[C@H]1C[C@H](O)c1ccccc1 | -11.5% (inactive) |  | 
2 | CS(=O)(=O)c1ccc(-n2nc(C(F)(F)F)cc2-c2ccc(F)cc2)cc1 | -2.3% (inactive) |  | 
3 | O=C(O)[C@H](O)[C@@H](O)[C@H](O)[C@H](O)CO | 1.75% (inactive) and -7.15% (inactive) |  | 
4 | CCCCCCCCCCCCCCCCCC(=O)O | -8.88% (inactive) |  | 
5 | C[S+](CC[C@H](N)C(=O)O)C[C@H]1O[C@@H](n2cnc3c(N)ncnc32)[C@H](O)[C@@H]1O (some centres not stated) | 16.4% (inactive) and -2.48% (inactive) |  | 
6 | CCCCC[C@H](O)/C=C/[C@@H]1[C@@H](C/C=C\CCCC(=O)O)[C@@H](O)C[C@H]1O | 4.45% (inactive) and 3.57% (inactive) |  | 
7 | CCCCC1C(=O)N(c2ccccc2)N(c2ccc(O)cc2)C1=O (configuration not stated) | -9.78% (inactive) |  | 
8 | O=C(O)/C=C/C(O)c1ccc(Cl)cc1 (configuration not stated) | -6.79% (inactive) |  | 
9 | CN(C)[C@@H]1C(=O)C(C(=O)NCN2CCCC2)=C(O)[C@@]2(O)C(=O)C3=C(O)c4c(O)cccc4[C@@](C)(O)C3C[C@@H]12 (some centres not stated) | 3.68% (inactive) and -3.42% (inactive) |  | 
10 | Cc1cc(O)c2ccccc2c1O | 6.5% (inactive) |  | 
11 | CCCCCC[C@@H](O)C/C=C\CCCCCCCC(=O)O | -2.77% (inactive) and 6.21% (inactive) and -9.38% (inactive) |  | 
12 | Fc1ccc2[nH]c(CN3CCN(c4ccccn4)CC3)cc2c1 | -22.6% (inactive) |  | 
13 | CCCCCCOc1ccccc1C(N)=O | 0.591% (inactive) |  | 
14 | C[N+](C)(C)CCOP(=O)(O)OP(=O)([O-])OC[C@H]1O[C@@H](n2ccc(N)nc2=O)[C@H](O)[C@@H]1O | 10.6% (inactive) and -5.11% (inactive) |  | 
15 | Clc1ccccc1-c1nc(-c2ccncc2)no1 | 12% (inactive) |  | 
16 | CO/N=C(\C(=O)N[C@@H]1C(=O)N2C(C(=O)O)=C(COC(C)=O)CS[C@H]12)c1csc(N)n1 (stereo in doubt) | -7.91% (inactive) |  | 
17 | Nc1nc2ccc([N+](=O)[O-])cc2s1 | -15.7% (inactive) |  | 
18 | CC1(C)C[C@@H]1C(=O)N/C(=C\CCCCSC[C@H](N)C(=O)O)C(=O)O | 4.27% (inactive) and -2.38% (inactive) |  | 
19 | CCCC(=O)OC[C@@H](OC(=O)CCC)[C@@H](OC(=O)CCC)[C@H](Cn1c2nc(=O)[nH]c(=O)c-2nc2cc(C)c(C)cc21)OC(=O)CCC | 23.7% (inactive) |  | 
20 | O=c1cc(-c2ccccc2)oc2ccccc12 |  | 199 nM (active) | 
21 | O=C(O)Cc1cccc(-c2cc(CCCCCCc3ccc(O[C@H]4O[C@H](CO)[C@@H](O)[C@H](O)[C@@H]4O)c(-c4cccc(CC(=O)O)c4)c3)ccc2O[C@H]2O[C@H](CO)[C@@H](O)[C@H](O)[C@@H]2O)c1 |  |  | inactive
22 | CC(C)Cc1ccc([C@H](C)C(=O)O)cc1 | -10.1% (inactive) |  | 
